Sampled rows, rich in hits. Any-hit rate of the full collection: about 2.9%.
ABCB6 inh 2 = blocks the human ABCB6 transporter. Q9NP58. K562-ABCB6 porphyrin accumulation, flow cytometry, 1 h; hits give low values. fluorescence ratio to DMSO, % at 10 µM. hit rate 0.19% among 360,000. AID 602162;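 active = fluorescence ratio to DMSO below 75%, the collection mean minus 3 SD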;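 note: signal is porphyrin accumulated inside mitochondria; 100% equals median channel fluorescence of DMSO control wells; lower ratio means ABCB6 inhibition with less porphyrin fluorescence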
MEKK2 mut-MEK5 = signal of MEK5 binding to mutant human MEKK2 PB1 domain. bead flow cytometry, Alexa488-MEK5 binding to MEKK2 mutant. percent response, % at 10 µM. hit rate 0.35% among 290,000; in the data active = percent response above about 24%, passing the limit was not always enough
MEKK3 PB1 HTS = raises or lowers MEK5 binding to the human MEKK3 PB1 domain; bead-based flow cytometry, Alexa488-MEK5 binding to MEKK3; actives lie on both sides; 0 = blocked by unlabeled MEK5, 100 = vehicle; Q99759; hit rate 1.4% among 290,000; binding response (% of control), % at 10 µM; AID 1529;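 active = binding response more than 3 SD above or below the average of its plate-row segment, actives on both sides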;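 note: Alexa488 bead fluorescence after subtracting the streptavidin-only scavenger bead signal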
MEKK2wt PB1 HTS = raises or lowers MEK5 binding to wildtype human MEKK2 PB1 domain; binding response (% of control), % at 10 µM; bead flow cytometry, Alexa488-MEK5 binding to MEKK2 WT; actives lie on both sides; hit rate 1.1% among 290,000; AID 1531; in the data active = binding response below about 67% or above about 130%
CRFBP-R2 agonist = CRF-BP/CRF-R2 complex agonism. HEK293 CRF-R2/CRF-BP, calcium dye fluorescence (FLIPR); percent of saturating CRF peptide response. activation, % at 13.2 µM. hit rate 0.46% among 350,000;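 active = activation of at least 50%, plus an integration ratio under a set limit after plate pattern correction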;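 note: plate controls were neutral control wells without compound for no effect and CRF at EC100 for full effect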
CRFBP-R2 block = CRF-BP/CRF-R2 complex antagonism. HEK293 CRF-R2/CRF-BP, CRF-induced calcium fluorescence. inhibition, % at 11.8 µM. hit rate 0.59% among 350,000. AID 588475;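 active = inhibition of the ligand-induced calcium signal above about 50% at the single tested concentration, limit read from the data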
ABCB6 blocker 1 = human ABCB6 transporter inhibition; K562-ABCB6 porphyrin accumulation, flow cytometry, 1 h; hits give low values; shares compounds with ABCB6 inh 2; 700 tested, under 10 active; ratio response (% of DMSO), % at 10 µM; AID 602430;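 active = repeat-averaged ratio response below 75% of DMSO, the collection mean minus 3 SD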;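 note: median porphyrin fluorescence at 575 nm with 488 nm excitation from mitochondria; lower ratio means less porphyrin signal so ABCB6 inhibition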
* = called active by the depositor; x = not tested or not shown.

SMILES | ABCB6 inh 2 | MEKK2 mut-MEK5 | MEKK3 PB1 HTS | MEKK2wt PB1 HTS | CRFBP-R2 agonist | CRFBP-R2 block | ABCB6 blocker 1
O=C(CCN1CCOCC1)NCC(=O)Nc1ccc(Br)cc1C(=O)c1ccccc1 | 70* | 1 | 102 | 113 | 1 | 5 | 100
Cc1ccc(/C=C2\C(=O)NC(=S)N(c3ccc(F)cc3)C2=O)o1 | 100 | 5 | 102 | 95 | 4 | -2 | x
CCCCc1cc(=O)oc2cc(OCC(=O)N3C[C@H]4C[C@@H](C3)c3cccc(=O)n3C4)c(Cl)cc12 | 87 | 5 | 103 | 102 | -2 | -1 | x
CC(=O)N1CCC2(CC1)CC(=O)c1cc(OCC(=O)N3CCN(C)CC3)ccc1O2 | 58* | 5 | 98 | 107 | 6 | -37 | 101
C[N+](C)(C)CC1CCCC(C[N+](C)(C)C)C1=O (centres undefined) | 43* | x | x | x | -1 | 1 | 68*
